Records with an inconclusive call do not appear. Active and inactive are the calls of the source. Calls follow the shape of the full dose curve.

The nature of the assay: S16 Schwann cell PMP22 intronic element beta-lactamase assay (AID 624044). Also: nearly all actives have a fitted effect of over 15% in size. Conditions: S16 rat Schwann cells, PMP22 element beta-lactamase FRET, 24 h; series mostly up to 17.1 µM. From the text: Description: Charcot-Marie-Tooth-Association [CMTA] National Center for Advancing Translational Sciences [NCATS] Charcot-Marie-Tooth (CMT) disease was first characterized by Jean-Martin Charcot and Pierre Marie in France and, independently, by Howard Henry Tooth in England in 1886. CMT is one of the most common inherited neurological diseases, affecting approximately 1 in 2,500 Americans. […] The most prevalent type of CMT is known as CMT1A and caused by a duplication of the PMP22 gene which leads to over-expression of this protein. PMP22 is a glycosylated intrinsic membrane protein accounting for 2-5% of the myelin protein content, and its over-expression results in demyelination and subsequently axonal loss. A pair of cellular transcription-based assays was developed in the S16 rat Schwann cell lines (Hai, M., et al., 2002) stably transfected with orthogonal reporters - firefly luciferase (Fluc) and beta-lactamase (beta-Lac) - whose expression is driven by an intronic regulatory element of the PMP22 gene (Jones, E.A., et al., 2011) to recapitulate endogenous expression of PMP22. The current assay employs Blac as a reporter of PMP22 expression. A comprehensive library of approved drugs, the NCGC Pharmaceutical Collection (Huang, R., et al., 2011), was screened in the cross-validating platform of the orthogonal reporter assays to identify drug modulators inhibitory towards PMP22 expression. A set of counter-screens was devised to address non-specific activity of the library. An ATP-dependent CellTiter-Glo assay (developed by Promega Corp) was utilized to control cell viability. In addition, biochemical Fluc enzyme assay was performed to assess direct inhibition of the Fluc enzymatic activity. References Hai, M., Muja, N., DeVries, G.H., Quarles, R.H. and Patel, P.I. Comparative analysis of Schwann cell lines as model systems for myelin gene transcription studies. J Neurosci Res, 2002. 69(4): pp 497-508 Huang, R., Southall, N., Wang, Y., Yasgar A., Shinn P., Jadhav, A. , Nguyen, D.-T. and Austin, C.P., The NCGC pharmaceutical collection: a comprehensive resource of clinically approved drugs enabling repurposing and chemical genomics. Sci Transl Med, 2011. 3(80): p. 80ps16.
S16 Schwann cell PMP22 intronic element beta-lactamase assay The beta-Lac-expressing S16 cells were seeded in black clear-bottom 1536 well plates at between 500-750 cells/6uL in DMEM medium containing 10% FBS, w/o phenol red. After overnight incubation at 37 degree Celsius/5% C02, 23 nL of compounds or DMSO were delivered to each well using a pin tool, followed by 24h-incubation at 37 degree Celsius/5% C02. Then one microl of LiveBLAzer FRET B/G detection mix (Invitrogen) was added to each well. An EnVision plate reader (PerkinElmer) was used to detect the dual beta-Lac output composed of fluorescence at 460nm for beta-Lac expression and FRET at 535nm for cell viability. The % signal at 535 nm was scaled to a full range of DMSO and zero and then normalized using the maximum response observed in the screen as 100% activity. The % signal at 460nm was normalized to the average readings of potassium clavulanate (a positive control) - treated cells relative to DMSO-treated cells (0% Activity). The concentration-effect curves were then classified based on curve quality (r2), response magnitude and degree of measured activity.
For the compound `CC(=O)N(CC(O)CN(C(C)=O)c1c(I)c(C(=O)NC[C@@H](O)CO)c(I)c(C(=O)NC[C@@H](O)CO)c1I)c1c(I)c(C(=O)NC[C@@H](O)CO)c(I)c(C(=O)NC[C@@H](O)CO)c1I`, the call was inactive.
Turning to `C[C@@H](CN(C)C)CN1c2ccccc2CCc2ccccc21`, the outcome was inactive.
The result for `COc1ccccc1OC[C@H](O)COC(N)=O` reads “inactive”.
Consider `N[C@@H](CO)C(=O)NNCc1ccc(O)c(O)c1O`, for which the compound was called inactive.
Then `CCN(CC)CCC[C@H](C)Nc1ccnc2cc(Cl)ccc12`, with “inactive”.
Then `CCCN[C@@H](C)C(=O)Nc1c(C)csc1C(=O)OC`, with “inactive”; and `C[N+]1(C)CCC[C@@H](OC(=O)C(O)(c2ccccc2)c2ccccc2)C1`, with “inactive”.
The result for `C[C@H](NCCc1ccc(O)cc1)[C@@H](O)c1ccc(O)cc1` reads “inactive”; that for `O=c1[nH]cnc2c1ncn2C1OC(CO)C(O)C1O` (stereo not given), “inactive”.
With `CN(C)CC/C=C1\c2ccccc2CSc2ccccc21`, the call was inactive.
Consider `CN(C)[C@@H]1C(=O)C(C(N)=O)=C(O)[C@]2(O)C(=O)C3=C(O)c4c(O)ccc(Cl)c4[C@H](O)[C@H]3C[C@@H]12`, for which the compound was classed as inactive.
The result for `CN(C)[C@H]1C(=O)C(C(=O)NCN2CCCC2)=C(O)[C@]2(O)C(=O)C3=C(O)c4c(O)cccc4[C@@](C)(O)[C@H]3C[C@@H]12` reads “inactive”.
For `CN1CCCC[C@@H]1CCN1c2ccccc2Sc2ccc(S(C)=O)cc21` (stereo not given in full), the compound was classed as inactive.
The result for `O=C(c1ccccc1)c1ccc2n1CC[C@H]2C(=O)O` reads “inactive”.
Then `O=C(C1CCCCC1)N1CC(=O)N2CCc3ccccc3[C@@H]2C1`, with “inactive”; and `O=C(O)/C=C\c1ccc(Cn2ccnc2)cc1`, with “inactive”.
Then `CCN(CC)CCC[C@H](C)Nc1c2ccc(Cl)cc2nc2ccc(OC)cc12`, with “inactive”.
For `C[C@@H](C(=O)O)c1ccc(C(=O)c2cccs2)cc1`, the outcome was inactive.
With `C[C@@H]1CCC[C@H](C)N1NC(=O)c1ccc(Cl)c(S(N)(=O)=O)c1`, the compound was called inactive.
The result for `COc1cc(/C=C/C(=O)/C=C(O)/C=C/c2ccc(O)c(OC)c2)ccc1O` reads “inactive”.
Then `CC1(C)S[C@@H]2[C@H](NC(=O)[C@H](C(=O)O)c3ccsc3)C(=O)N2[C@H]1C(=O)O`, with “inactive”.
Consider `CC(=O)Nc1c(I)c(C(=O)N[C@H]2[C@@H](O)[C@H](O)[C@H](CO)O[C@@H]2O)c(I)c(N(C)C(C)=O)c1I`, for which the call was inactive.
Then `NC(=O)c1cc[n+](CC2=C(C(=O)O)N3C(=O)[C@@H](NC(=O)[C@H](c4ccccc4)S(=O)(=O)[O-])[C@@H]3SC2)cc1`, with “inactive”; and `CC(=O)O[C@@H](C)C[N+](C)(C)C`, with “inactive”.
With `CCCN[C@@H](C)C(=O)Nc1ccccc1C`, the compound was classed as inactive.
Take `COc1c(O)cc2c(c1O)[C@@H]1O[C@@H](CO)[C@@H](O)[C@@H](O)[C@@H]1OC2=O`: the result was inactive.
The result for `NS(=O)(=O)c1cc([C@@]2(O)NC(=O)c3ccccc32)ccc1Cl` reads “inactive”.
On to `Cn1c(=O)c2c(ncn2C[C@@H](O)CO)n(C)c1=O`, for which the compound was classed as inactive.
Turning to `NC(N)=NC[C@@H]1COC2(CCCCC2)O1`, the compound was called inactive.
Then `CC[C@H](NC(C)C)[C@H](O)c1ccc(O)c(O)c1`, with “inactive”; and `COCCc1ccc(OC[C@H](O)CNC(C)C)cc1`, with “inactive”; and `CCn1cc(C(=O)O)c(=O)c2cc(F)c(N3CCN[C@@H](C)C3)c(F)c21`, with “inactive”.
Turning to `C/C=C\C(=O)N(CC)c1ccccc1C`, the call was inactive.
For the compound `CCN(CC)CC#CCOC(=O)[C@@](O)(c1ccccc1)C1CCCCC1`, the compound was called inactive.
For `CO[C@H]1C[C@@H](O[C@@H]2[C@H](C)[C@H](O[C@@H]3O[C@@H](C)C[C@@H](N(C)C)[C@@H]3O)[C@H](C)C[C@]3(CO3)C(=O)[C@H](C)[C@H](O)[C@H](C)[C@H](C)OC(=O)[C@@H]2C)O[C@@H](C)[C@H]1O`, the compound was classed as inactive.
Then `CN1[C@@H]2CC[C@H]1CC(OC(=O)[C@@H](O)c1ccccc1)C2` (stereo not given in full), with “inactive”.
The result for `COc1ccc(C[C@@H]2c3cc(OC)c(OC)cc3CC[N@+]2(C)CCC(=O)OCCCCCOC(=O)CC[N@@+]2(C)CCc3cc(OC)c(OC)cc3[C@H]2Cc2ccc(OC)c(OC)c2)cc1OC` reads “inactive”; that for `O=c1[nH]c(=O)n([C@@H]2C[C@H](O)[C@H](CO)O2)cc1I`, “inactive”; that for `C[C@@H](CCc1ccccc1)NC[C@H](O)c1ccc(O)c(C(N)=O)c1`, “inactive”.
The result for `CCN[C@@H]1C[C@H](C)S(=O)(=O)c2sc(S(N)(=O)=O)cc21` reads “inactive”.

The values above are taken from PubChem BioAssay (NCATS).
